Numbering of substitutions follows the chain as printed.

In the first assay the target is T1, SALL4 ZFC4 WT (HT-SELEX) (Mus musculus, UniProt Q8BX22 870-940).
T1 sequence: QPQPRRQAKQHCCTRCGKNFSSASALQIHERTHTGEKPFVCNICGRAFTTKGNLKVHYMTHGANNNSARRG
Briefly: HT-SELEX; high values mean tight binding. The following applies: protein: recombinant; vector His6-GST; dsDNA, one strand shown. The essentials: (§1)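 Binding signal is defined as the fold change of each canonical k-mer's read fraction versus the initial random library. Selections used 1 µg of purified recombinant mouse SALL4 zinc finger cluster 4 (residues 870–940) with library DNA (1.5 µg first cycle, 200 ng later) in 100 µl of 10 mM Tris–HCl pH 7.5, 50 mM NaCl, poly(dI-dC) and DTT, for 10 min at room temperature, followed by Ni2+ bead capture, washing and PCR. Up to 6 such cycles were run in triplicate before MiSeq sequencing and 6-mer scanning.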
For TTACAA, the binding signal turned out to be 2.01 ± 0.0785 fold-change vs cycle 0.
Turning to ATGGGA, the binding signal was 0.904 ± 0.0547 fold-change vs cycle 0.
Turning to GAACAC, the binding signal is 0.766 ± 0.0374 fold-change vs cycle 0.
As to AATGAG, the binding signal amounted to 1.36 ± 0.0386 fold-change vs cycle 0.
With CCTTGC, the binding signal came to 0.381 ± 0.0117 fold-change vs cycle 0.
On the same count and under the same terms, the same measure for ACCACT: 0.783 ± 0.0402 fold-change vs cycle 0; for ACTCAT: 1.52 ± 0.0846 fold-change vs cycle 0; for ATTCGA: 1.07 ± 0.0464 fold-change vs cycle 0.
Still for that read-out and setting: under ATTTGA stands 1.85 ± 0.0312 fold-change vs cycle 0.
For the sequence ACGATG, the binding signal amounted to 0.719 ± 0.0288 fold-change vs cycle 0.
The same measure, in the same setting: under CTAGGC stands 0.314 ± 0.00866 fold-change vs cycle 0; under AATTAC, 2.12 ± 0.116 fold-change vs cycle 0.
Regarding CATATC, the binding signal is 1.68 ± 0.148 fold-change vs cycle 0.
Same read-out and setting: the same measure for GTTGCA: 0.582 ± 0.0571 fold-change vs cycle 0.
Regarding AGTCTG, the binding signal was determined as 0.76 ± 0.0287 fold-change vs cycle 0.
Turning to TCGAGA, the binding signal came out at 0.763 ± 0.0625 fold-change vs cycle 0.
Still for that read-out and setting: under TCCCGA stands 0.394 ± 0.0144 fold-change vs cycle 0; under AAAAAG, 1.57 ± 0.0619 fold-change vs cycle 0; under CAGAGA, 0.765 ± 0.0216 fold-change vs cycle 0.
The same measure, in the same setting: under CCTGGA stands 0.496 ± 0.0295 fold-change vs cycle 0; under AGAAAT, 2.29 ± 0.182 fold-change vs cycle 0.
In the case of AAGAGG, the binding signal came out at 0.855 ± 0.0331 fold-change vs cycle 0.
Still for that read-out and setting: the same measure for AATCCG: 0.616 ± 0.0217 fold-change vs cycle 0.
For AAAAGT, the binding signal came out at 1.71 ± 0.0529 fold-change vs cycle 0.
In the case of ACACCC, the binding signal was 0.416 ± 0.0284 fold-change vs cycle 0.
On to TATTGA, for which the binding signal was found to be 2.22 ± 0.167 fold-change vs cycle 0.
For GATGTA, the binding signal came to 1.358 ± 0.0117 fold-change vs cycle 0.
Take GCACAC: the binding signal is 0.35 ± 0.011 fold-change vs cycle 0.
Still for that read-out and setting: under GAGAAA stands 1.28 ± 0.0744 fold-change vs cycle 0; under ATTAGC, 1.14 ± 0.0454 fold-change vs cycle 0; under AATTAA, 3.49 ± 0.279 fold-change vs cycle 0.
Turning to GAGTGC, the binding signal is 0.332 ± 0.0145 fold-change vs cycle 0.
The same measure, in the same setting: the same measure for GAGCAC: 0.415 ± 0.0413 fold-change vs cycle 0; for AACATT: 1.95 ± 0.0486 fold-change vs cycle 0; for ACTAAG: 1.42 ± 0.0426 fold-change vs cycle 0.
Still for that read-out and setting: the same measure for GACATA: 1.19 ± 0.0463 fold-change vs cycle 0; for AGACCA: 0.701 ± 0.0172 fold-change vs cycle 0.
As for CTCGAC, the binding signal was found to be 0.348 ± 0.0179 fold-change vs cycle 0.
Still for that read-out and setting: the same measure for GGACAC: 0.362 ± 0.012 fold-change vs cycle 0; for CTCAAG: 0.858 ± 0.0354 fold-change vs cycle 0.

The target in another assay is T2, SALL4 ZFC4 R900W (HT-SELEX) (Mus musculus, UniProt Q8BX22 870-940, R900W).
T2 sequence: T1 sequence with R31W
The assay can be described thus: HT-SELEX; high values mean tight binding. The following applies: protein: recombinant; vector His6-GST; dsDNA, one strand shown. In short, it runs like this:
as §1
On to TTACAA, for which the binding signal stood at 2.03 ± 0.0849 fold-change vs cycle 0.
Take ATGGGA: the binding signal was 0.99 ± 0.053 fold-change vs cycle 0.
As for GAACAC, the binding signal was found to be 0.901 ± 0.0255 fold-change vs cycle 0.
The same measure, in the same setting: under AATGAG stands 1.5 ± 0.047 fold-change vs cycle 0; under CCTTGC, 0.45 ± 0.00496 fold-change vs cycle 0; under ACCACT, 0.885 ± 0.0293 fold-change vs cycle 0.
Turning to ACTCAT, the binding signal came out at 1.54 ± 0.0355 fold-change vs cycle 0.
The same measure, in the same setting: under ATTCGA stands 1.15 ± 0.0515 fold-change vs cycle 0; under ATTTGA, 1.79 ± 0.0613 fold-change vs cycle 0.
On the same count and under the same terms, under ACGATG stands 0.794 ± 0.00845 fold-change vs cycle 0.
Take CTAGGC: the binding signal turned out to be 0.38 ± 0.00705 fold-change vs cycle 0.
The same measure, in the same setting: the same measure for AATTAC: 2 ± 0.127 fold-change vs cycle 0; for CATATC: 1.44 ± 0.0706 fold-change vs cycle 0; for GTTGCA: 0.661 ± 0.0273 fold-change vs cycle 0.
Same read-out and setting: under AGTCTG stands 0.869 ± 0.0157 fold-change vs cycle 0.
Regarding TCGAGA, the binding signal came to 0.863 ± 0.0493 fold-change vs cycle 0.
The same measure, in the same setting: under TCCCGA stands 0.445 ± 0.019 fold-change vs cycle 0.
Same read-out and setting: the same measure for AAAAAG: 1.68 ± 0.0943 fold-change vs cycle 0; for CAGAGA: 0.92 ± 0.0161 fold-change vs cycle 0.
The same measure, in the same setting: the same measure for CCTGGA: 0.556 ± 0.0141 fold-change vs cycle 0; for AGAAAT: 2.02 ± 0.161 fold-change vs cycle 0.
On to AAGAGG, for which the binding signal is 1.01 ± 0.0625 fold-change vs cycle 0.
Same read-out and setting: the same measure for AATCCG: 0.698 ± 0.0254 fold-change vs cycle 0.
For the sequence AAAAGT, the binding signal was determined as 1.76 ± 0.0934 fold-change vs cycle 0.
Turning to ACACCC, the binding signal stood at 0.506 ± 0.0389 fold-change vs cycle 0.
The same measure, in the same setting: under TATTGA stands 2 ± 0.134 fold-change vs cycle 0; under GATGTA, 1.425 ± 0.0112 fold-change vs cycle 0; under GCACAC, 0.453 ± 0.0146 fold-change vs cycle 0.
The same measure, in the same setting: the same measure for GAGAAA: 1.39 ± 0.0816 fold-change vs cycle 0; for ATTAGC: 1.18 ± 0.016 fold-change vs cycle 0.
As to AATTAA, the binding signal amounted to 2.6 ± 0.189 fold-change vs cycle 0.
As for GAGTGC, the binding signal came out at 0.398 ± 0.019 fold-change vs cycle 0.
Take GAGCAC: the binding signal was found to be 0.537 ± 0.0508 fold-change vs cycle 0.
Still for that read-out and setting: the same measure for AACATT: 1.96 ± 0.0488 fold-change vs cycle 0; for ACTAAG: 1.61 ± 0.0315 fold-change vs cycle 0.
The same measure, in the same setting: under GACATA stands 1.28 ± 0.0199 fold-change vs cycle 0.
Same read-out and setting: under AGACCA stands 0.823 ± 0.0201 fold-change vs cycle 0; under CTCGAC, 0.396 ± 0.0285 fold-change vs cycle 0.
As to GGACAC, the binding signal amounted to 0.454 ± 0.013 fold-change vs cycle 0.
On to CTCAAG, for which the binding signal came out at 1.02 ± 0.032 fold-change vs cycle 0.

The target of a further assay is T3, SALL4 ZFC4 G921D (HT-SELEX) (Mus musculus, UniProt Q8BX22 870-940, G921D).
T3 sequence: T1 sequence with G52D
The assay can be described thus: HT-SELEX; high values mean tight binding. The conditions noted are these: protein: recombinant; vector His6-GST; dsDNA, one strand shown. The essentials: as §1
With TTACAA, the binding signal worked out at 1.81 ± 0.143 fold-change vs cycle 0.
In the case of ATGGGA, the binding signal worked out at 0.966 ± 0.0349 fold-change vs cycle 0.
On the same count and under the same terms, the same measure for GAACAC: 0.932 ± 0.0461 fold-change vs cycle 0; for AATGAG: 1.41 ± 0.0472 fold-change vs cycle 0.
Still for that read-out and setting: the same measure for CCTTGC: 0.554 ± 0.0487 fold-change vs cycle 0.
Same read-out and setting: under ACCACT stands 0.93 ± 0.0313 fold-change vs cycle 0; under ACTCAT, 1.47 ± 0.11 fold-change vs cycle 0.
For ATTCGA, the binding signal turned out to be 1.2 ± 0.0363 fold-change vs cycle 0.
The same measure, in the same setting: the same measure for ATTTGA: 1.65 ± 0.0905 fold-change vs cycle 0; for ACGATG: 0.87 ± 0.00912 fold-change vs cycle 0; for CTAGGC: 0.509 ± 0.0429 fold-change vs cycle 0.
As to AATTAC, the binding signal is 1.82 ± 0.181 fold-change vs cycle 0.
CATATC: the binding signal turned out to be 1.39 ± 0.0818 fold-change vs cycle 0.
Same read-out and setting: under GTTGCA stands 0.75 ± 0.0252 fold-change vs cycle 0; under AGTCTG, 0.92 ± 0.0107 fold-change vs cycle 0; under TCGAGA, 0.945 ± 0.0348 fold-change vs cycle 0.
For the sequence TCCCGA, the binding signal amounted to 0.562 ± 0.0681 fold-change vs cycle 0.
Still for that read-out and setting: under AAAAAG stands 1.52 ± 0.129 fold-change vs cycle 0.
Consider CAGAGA, for which the binding signal amounted to 0.951 ± 0.0212 fold-change vs cycle 0.
The same measure, in the same setting: the same measure for CCTGGA: 0.647 ± 0.0202 fold-change vs cycle 0; for AGAAAT: 1.78 ± 0.161 fold-change vs cycle 0.
Still for that read-out and setting: the same measure for AAGAGG: 0.999 ± 0.0313 fold-change vs cycle 0; for AATCCG: 0.798 ± 0.0327 fold-change vs cycle 0; for AAAAGT: 1.58 ± 0.113 fold-change vs cycle 0.
On the same count and under the same terms, the same measure for ACACCC: 0.581 ± 0.0534 fold-change vs cycle 0.
Regarding TATTGA, the binding signal amounted to 1.83 ± 0.179 fold-change vs cycle 0.
As for GATGTA, the binding signal was found to be 1.34 ± 0.0458 fold-change vs cycle 0.
On the same count and under the same terms, the same measure for GCACAC: 0.583 ± 0.0993 fold-change vs cycle 0; for GAGAAA: 1.29 ± 0.0905 fold-change vs cycle 0; for ATTAGC: 1.2 ± 0.034 fold-change vs cycle 0.
As to AATTAA, the binding signal was 2.2 ± 0.282 fold-change vs cycle 0.
The same measure, in the same setting: the same measure for GAGTGC: 0.554 ± 0.055 fold-change vs cycle 0; for GAGCAC: 0.674 ± 0.0417 fold-change vs cycle 0; for AACATT: 1.79 ± 0.136 fold-change vs cycle 0.
Still for that read-out and setting: under ACTAAG stands 1.45 ± 0.0661 fold-change vs cycle 0.
With GACATA, the binding signal amounted to 1.25 ± 0.0289 fold-change vs cycle 0.
For AGACCA, the binding signal stood at 0.91 ± 0.0215 fold-change vs cycle 0.
On to CTCGAC, for which the binding signal worked out at 0.539 ± 0.0655 fold-change vs cycle 0.
On the same count and under the same terms, the same measure for GGACAC: 0.559 ± 0.0612 fold-change vs cycle 0; for CTCAAG: 1.04 ± 0.0506 fold-change vs cycle 0.

For the origin of these results see paper PMC9838217, “Structure of SALL4 zinc finger domain reveals link between AT-rich DNA binding and Okihiro syndrome”.
